Test results as given in PubChem BioAssay (NCATS).
Several values for one entry are separate records, joined by “and”; a condition that tells them apart may be missing. Equal entries are not always repeated. Values without a mark were called inactive. Records with an inconclusive call do not appear. Entries that show only a call come without a potency. Activity calls are given as the source filed them. The call rests on the fitted dose curve; in most records, active means well fitted curve in the direction sought with a large enough effect; inconclusive means small, poorly fitted or top-dose-only effect, or another doubt; inactive means no such curve, though single readings can be large; an effect the other way counts as inactive or inconclusive.

Tests used:
[1] = Cell Viability - N2a (AID 540); settings: N2a mouse neuroblastoma cell viability; activity change, negative = cytotoxicity: at 92.2 µM (top of the series);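 further: cells exposed to compound for 40 h at 37 °C; nearly all actives have a fitted effect of over 45% in size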; further: potency means the concentration at half of the fitted maximal effect
Outline: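 First, 1500 N2a cells per well incubate 5 hr at 37 °C; next, compounds are added and incubated 40 hr at 37 °C; finally CellTiter-Glo is added and luminescence read after 20 min, with AC50 derived by Hill modeling.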

[2] = Cell Viability - Renal Proximal Tubule (AID 545);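 further: cells exposed to compound for 40 hours; nearly all actives have a fitted effect of over 40% in size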
Outline: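 Cytotoxicity is scored as a concentration-dependent drop in cellular ATP in primary rat renal proximal tubule cells exposed for 40 hr. AC50 derives from Hill modelling.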

[3] = Cellular Toxicity (caspase-3) Jurkat (AID 655); settings: Jurkat caspase-3 activation, luminescence; caspase-3 activation: at 92.2 µM (top of the series), DMSO = 0%, tamoxifen = 100%;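 further: cells exposed to compound for 16 h at 37 °C before reading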
Outline: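 Caspase 3/7 activation is scored as increased luminescence in Jurkat cells cultured with compound for 16 hours in complete medium. AC50 values come from Hill fits of qHTS concentration-response data normalized to DMSO and 100 uM tamoxifen controls.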

[4] = Cellular Toxicity (caspase-3) NIH 3T3 (AID 666);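 further: caspase signal read after 16 h compound exposure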
Outline: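 Concentration-response qHTS in NIH 3T3 mouse fibroblasts scores caspase-3/7 activation as rising luminescence after 16 hr compound exposure. Signals are scaled between DMSO-only and 100 uM tamoxifen.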

[5] = Cellular Toxicity (caspase-3) Renal Proximal Tubule (AID 667);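 further: cells exposed to compound for 16 hours at 37 °C before detection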
Outline: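 In qHTS format, rat primary proximal tubule cells seeded at 1000 per well are exposed to compounds for 16 hours at 37 °C. An increase in Caspase-Glo 3/7 luminescence indicates caspase activation.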

[6] = MultiTox-Fluor Cytotoxicity Assay - LYMP1-001 - Dead Cells (AID 946)
Outline: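 Seed 2500 LYMP1-001 cells/well, incubate 5 hr at 37 C; add compound, 16 hr at 37 C; add MultiTox-Fluor reagent, 60 min RT; read dead-cell fluorescence Ex/Em=485/520. Normalize to DMSO and 15 uM tetraoctylammonium bromide.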

[7] = Cell Viability - LYMP1-003 - Assay at 24 hr (AID 963)
Outline: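 Acute toxicity in LYMP1-003 lymphoblastoid cells: 24 hr compound treatment at 37 C, ATP measured with CellTiter-Glo after 30 min at room temperature. AC50 derived by fitting the Hill equation to qHTS titrations.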

[8] = Cell Viability - LYMP2-009 (AID 968); further: nearly all actives have a fitted effect of over 55% in size
[9] = Cell Viability - LYMP2-011 (AID 969); further: nearly all actives have a fitted effect of over 60% in size
Outline: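 Acute toxicity is scored as a concentration-dependent drop in intracellular ATP of a human lymphoblastoid line after 24 hr treatment. Values are AC50s modeled with the Hill equation.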

[10] = Cell Viability - LYMP2-019 (AID 973); further: nearly all actives have a fitted effect of over 55% in size
Outline: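 Cells plated at 2500/well and allowed 5 hr at 37 C before compound addition. After 24 hr incubation, CellTiter-Glo reagent was added, plates sat 30 min at room temperature, and luminescence was recorded.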

[11] = Cell Viability - LYMP2-002 (AID 977)
Outline: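 Luminescent ATP readout (CellTiter-Glo, 30 min room temperature) after 24 h compound exposure at 37 C of a human lymphoblastoid line, 2500 cells/well. AC50 values derived by standard Hill fitting of qHTS concentration-response data.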

[12] = Cell Viability - LYMP2-006 (AID 978); further: nearly all actives have a fitted effect of over 60% in size
Outline: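 Concentration-dependent loss of intracellular ATP in a human lymphoblastoid line after 24 hr treatment at 37 C was measured by CellTiter-Glo luminescence, with AC50 values obtained from standard Hill-equation modelling.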

[13] = Cell Viability - LYMP2-010 (AID 981); further: nearly all actives have a fitted effect of over 55% in size
Outline: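 Acute toxicity is scored as a concentration-dependent loss of cellular ATP in human lymphoblastoid cells after 24 hr compound exposure in complete medium. Tetraoctylammonium bromide is the positive control.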

[14] = Cell Viability - LYMP2-014 (AID 983); further: nearly all actives have a fitted effect of over 50% in size
Outline: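 Decrease in intracellular ATP after 24 hr treatment at 37 C, measured by luciferase luminescence, indicated cytotoxicity. Concentration-response data were fitted with the standard Hill equation to give AC50.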

[15] = Cell Viability - LYMP2-022 (AID 987); further: nearly all actives have a fitted effect of over 55% in size
Outline: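 Acute toxicity in a human lymphoblastoid line is scored as decreased intracellular ATP after 24 hr compound treatment at 37 C. ATP is measured by CellTiter-Glo luminescence; curves are fitted with the Hill equation to give AC50.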

[16] = qHTS assay for environmental chemicals that activate the Aryl hydrocarbon Receptor (AhR) signaling pathway (AID 651777); settings: 1A2-DRE human hepatoma cells, luciferase, 24 h; activation: stronger effect = higher value; further: nearly all actives have a fitted effect of over 15% in size
Outline: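 Human hepatoma 1A2-DRE cells stably carrying a DRE/CYP1A2 promoter–luciferase reporter, 1,200 cells/well, exposed to compound 24 hr at 37 C. Luciferase read by One-Glo luminescence after 30 min at room temperature; increased signal marks AhR activation.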

[17] = qHTS assay for cell viability of the p53RE-bla HCT-116 cell line (AID 743292); further: nearly all actives have a fitted effect of over 55% in size
Outline: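 CellSensor p53RE-bla HCT-116 cells (4,000/well) pre-incubated 5 h at 37 C, then exposed to compounds in DMSO for 16 h at 37 C. Viability read as ATP content by CellTiter-Glo luminescence after 30 min at room temperature.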

[18] = Cell Viability - LYMP1-003 - Assay at 40 hr (AID 964); further: nearly all actives have a fitted effect of over 60% in size
Outline: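 This qHTS cytotoxicity screen treats human lymphoblastoid cells (LYMP1-003) with compounds for 40 hr and quantifies cellular ATP via luciferase luminescence.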

[19] = Cell Viability - LYMP2-020 (AID 986); further: nearly all actives have a fitted effect of over 55% in size
Outline: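 Acute cytotoxicity in a human lymphoblastoid line is scored as a concentration-dependent fall in cellular ATP after 24 hr at 37 C in complete medium. The positive control is tetraoctylammonium bromide, and potency is given as Hill-fit AC50.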

[20] = target: Peroxisome proliferator-activated receptor alpha (Homo sapiens) (UniProt Q07869); test: qHTS assay for small molecule agonists of the peroxisome proliferator-activated receptor alpha (PPARalpha) signaling pathway (AID 651778); settings: PathHunter PPARalpha complementation, chemiluminescence, 6 h; stronger effect = higher value
Outline: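 Cells plated at 2,000/well and held overnight at 37 C, 5% CO2, then compound added by pin tool for 6 hr; after PathHunter detection reagent and 60 min at room temperature, chemiluminescence from enzyme complementation was read.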

Sequence of Peroxisome proliferator-activated receptor alpha (Homo sapiens) (Q07869 whole entry, looked up): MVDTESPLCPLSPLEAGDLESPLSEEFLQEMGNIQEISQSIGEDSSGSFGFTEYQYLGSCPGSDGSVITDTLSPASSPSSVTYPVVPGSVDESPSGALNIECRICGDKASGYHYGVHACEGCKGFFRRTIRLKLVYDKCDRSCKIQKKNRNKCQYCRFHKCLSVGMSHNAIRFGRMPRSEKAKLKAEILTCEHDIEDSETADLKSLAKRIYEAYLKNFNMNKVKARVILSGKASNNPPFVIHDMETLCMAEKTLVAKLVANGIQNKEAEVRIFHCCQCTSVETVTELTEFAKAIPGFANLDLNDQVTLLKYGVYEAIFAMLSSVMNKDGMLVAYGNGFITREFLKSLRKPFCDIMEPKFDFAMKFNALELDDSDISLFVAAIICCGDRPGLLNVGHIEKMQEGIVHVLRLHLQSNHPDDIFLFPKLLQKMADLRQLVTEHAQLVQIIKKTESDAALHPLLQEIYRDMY

Row | Compound | Potency [1] | outcome [2] | caspase-3 activation [3] | Potency [4] | outcome [5] | outcome [6] | outcome [7] | Potency [8] | Potency [9] | Potency [10] | Potency [11] | Potency [12] | Potency [13] | Potency [14] | Potency [15] | activation [16] | Potency [17] | Potency [18] | Potency [19] | max response [20]
1 | ClCC(Cl)Cl | inactive | inactive | 0.231% | inactive | inactive | inactive | inactive | inactive | inactive | inactive | inactive | inactive | inactive | inactive | inactive | 1.04% | inactive | – | – | –
2 | CCCCOC(C)=O | – | inactive | 1.84% | inactive | inactive | inactive | inactive | inactive | inactive | inactive | inactive | inactive | – | inactive | – | -0.098% | inactive | inactive | inactive | -4.39%
3 | Nc1ncc([N+](=O)[O-])s1 | inactive | inactive | -1.21% | – | – | inactive | inactive | inactive | inactive | inactive | – | – | inactive | – | – | 1.78% | inactive | inactive | – | 7.02%
4 | Oc1ccc(Cl)c(Cl)c1 | – | inactive | -1.55% | – | inactive | inactive | – | inactive | inactive | inactive | inactive | inactive | inactive | inactive | inactive | 1.35% | inactive | inactive | inactive | -3.58%
5 | O=S(=O)(Cl)c1ccccc1 | – | – | – | inactive | inactive | inactive | inactive | inactive | inactive | inactive | inactive | inactive | inactive | inactive | inactive | 0.182% and 1.5% | – | inactive | – | -0.206% and -0.679%
6 | C=CCBr | – | inactive | – | inactive | – | inactive | inactive | – | inactive | inactive | inactive | inactive | inactive | inactive | inactive | – | inactive | inactive | inactive | -4.55%
7 | Cc1cccc(N)c1C | – | inactive | 0.961% | inactive | inactive | – | inactive | inactive | inactive | inactive | inactive | – | inactive | inactive | – | 0.811% | inactive | – | inactive | –
8 | BrC(Br)Br | inactive | inactive | -0.161% | inactive | inactive | inactive | inactive | – | inactive | inactive | inactive | inactive | inactive | inactive | inactive | 2.01% | inactive | inactive | inactive | -7%
9 | CCN(CC)N=O | – | inactive | 1.16% | inactive | inactive | – | inactive | inactive | – | – | inactive | inactive | – | inactive | inactive | -0.0915% | inactive | inactive | inactive | 2.1%
10 | CCCCOCC1CO1 (centres undefined) | inactive | inactive | – | inactive | inactive | – | inactive | inactive | inactive | – | inactive | inactive | inactive | inactive | inactive | – | inactive | inactive | inactive | -2.14%
11 | Nc1ccc(Cl)c(Cl)c1 | inactive | – | 0.952% | inactive | inactive | – | inactive | inactive | inactive | inactive | inactive | inactive | – | inactive | inactive | – | inactive | inactive | inactive | -1.3%
12 | OCCCCO | – | – | -0.218% | inactive | inactive | inactive | inactive | inactive | inactive | inactive | inactive | – | inactive | – | inactive | -0.427% | inactive | – | inactive | -0.393%
13 | c1ccc(Nc2ccc(Nc3ccccc3)cc2)cc1 | 15.8 µM (active) | – | 8.77% | – | inactive | inactive | inactive | inactive | inactive | inactive | inactive | inactive | inactive | inactive | – | – | inactive | inactive | inactive | -0.732%
14 | ClC(Cl)C(Cl)Cl | inactive | inactive | 1.02% | inactive | inactive | – | inactive | inactive | inactive | inactive | inactive | inactive | inactive | inactive | inactive | -2.65% | inactive | inactive | inactive | -3.31%
